Reference: the supplement of paper PMC7411054
Counter-ions that a name gives are not always drawn.

Tests used:
Experiment in all cases: phenotypically active (imaging signature differs from DMSO and reproducible) at any of 0.3-9 uM (binary (1 = active, 0 = inactive)); higher = active
Conditions in all cases: treatment time: 24 h
[1] = tested on: A549-ACTB-RAB5A
How it was run: (§1)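 Phenotypic activity depended on meeting both a deviation and a reproducibility criterion. The fifteen gene-edited A549, HepG2 and WPMY1 reporter lines were treated at 0.3, 1, 3 or 9 µM for 24 h, four wells each, then imaged live with features normalised to solvent control wells. Deviation required ≥3 of 4 wells past the 95th percentile of control Euclidean distances, and reproducibility a median replicate Pearson correlation above the 95th percentile of non-replicates.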

[2] = tested on: A549-CANX-COX4
How it was run: as §1

[3] = tested on: A549-GM130-SQSTM1
How it was run: as §1

[4] = tested on: A549-TP53BP1-CLTA
How it was run: as §1

[5] = tested on: A549-TUBA1B-RELA
How it was run: as §1

[6] = tested on: HepG2-ACTB-RAB5A
How it was run: as §1

[7] = tested on: HepG2-CANX-COX4
How it was run: as §1

[8] = tested on: HepG2-GM130-SQSTM1
How it was run: as §1

[9] = tested on: HepG2-TP53BP1-CLTA
How it was run: as §1

[10] = tested on: HepG2-TUBA1B-RELA
How it was run: as §1

[11] = tested on: WPMY1-ACTB-RAB5A
How it was run: as §1

[12] = tested on: WPMY1-CANX-COX4
How it was run: as §1

[13] = tested on: WPMY1-GM130-SQSTM1
How it was run: as §1

[14] = tested on: WPMY1-TP53BP1-CLTA
How it was run: as §1

[15] = tested on: WPMY1-TUBA1B-RELA
How it was run: as §1

Measured: phenotypically active

Nc1ccc(O)c(C(=O)O)c1 [mesalazine]
inactive: [1] 0 | [2] 0 | [3] 0 | [4] 0 | [5] 0 | [6] 0 | [7] 0 | [8] 0 | [9] 0 | [10] 0 | [11] 0 | [12] 0 | [13] 0 | [14] 0 | [15] 0

C=C1C[C@@]23CCC4[C@@](C)(CCC[C@@]4(C)C(=O)O[C@@H]4O[C@H](CO)C(O)[C@H](O)C4O)C2CC[C@@]1(O[C@H]1O[C@H](CO)C(O)[C@H](O)[C@H]1O[C@@H]1O[C@H](CO)[C@@H](O)[C@H](O)[C@H]1O)C3 (stereo not given in full) [Stevioside]
inactive: [1] 0 | [2] 0 | [3] 0 | [4] 0 | [5] 0 | [6] 0 | [7] 0 | [8] 0 | [9] 0 | [10] 0 | [11] 0 | [12] 0 | [13] 0 | [14] 0 | [15] 0

Cc1ccc(-c2cc(C(F)(F)F)nn2-c2ccc(S(N)(=O)=O)cc2)cc1 [celecoxib]
inactive: [1] 0 | [2] 0 | [3] 0 | [4] 0 | [5] 0 | [6] 0 | [7] 0 | [8] 0 | [9] 0 | [10] 0 | [11] 0 | [12] 0 | [13] 0 | [14] 0 | [15] 0

CNC(=O)COC(=O)N1CCC(CCc2ccc(Cl)cc2)CC1
inactive: [1] 0 | [2] 0 | [3] 0 | [4] 0 | [5] 0 | [6] 0 | [7] 0 | [8] 0 | [9] 0 | [10] 0 | [11] 0 | [12] 0 | [13] 0 | [14] 0 | [15] 0

CS(=O)(=O)OCCCCOS(C)(=O)=O [busulfan]
inactive: [1] 0 | [2] 0 | [3] 0 | [4] 0 | [5] 0 | [6] 0 | [7] 0 | [8] 0 | [9] 0 | [10] 0 | [11] 0 | [12] 0 | [13] 0 | [14] 0 | [15] 0

CCCCCC1CC1CC1CC1CCCCCCCC(=O)O (stereo not given)
inactive: [1] 0 | [2] 0 | [3] 0 | [4] 0 | [5] 0 | [6] 0 | [7] 0 | [8] 0 | [9] 0 | [10] 0 | [11] 0 | [12] 0 | [13] 0 | [14] 0 | [15] 0

CC(C)c1ccc(NC(=O)Cn2cnc3c2c(=O)n(C)c(=O)n3C)cc1
inactive: [1] 0 | [2] 0 | [3] 0 | [4] 0 | [5] 0 | [6] 0 | [7] 0 | [8] 0 | [9] 0 | [10] 0 | [11] 0 | [12] 0 | [13] 0 | [14] 0 | [15] 0

c1ccc(CC2=NCCN2)cc1 [tolazoline]
inactive: [1] 0 | [2] 0 | [3] 0 | [4] 0 | [5] 0 | [6] 0 | [7] 0 | [8] 0 | [9] 0 | [10] 0 | [11] 0 | [12] 0 | [13] 0 | [14] 0 | [15] 0

O=C1CC(c2ccc(O)cc2)Oc2cc(O)cc(O)c21 (stereo not given) [Naringenine]
inactive: [1] 0 | [2] 0 | [3] 0 | [4] 0 | [5] 0 | [6] 0 | [7] 0 | [8] 0 | [9] 0 | [10] 0 | [11] 0 | [12] 0 | [13] 0 | [14] 0 | [15] 0

CC[C@]12CCCN3CCc4c(n(c5ccccc45)[C@@](O)(C(=O)OC)C1)[C@@H]32 [Vincamine]
inactive: [1] 0 | [2] 0 | [3] 0 | [4] 0 | [5] 0 | [6] 0 | [7] 0 | [8] 0 | [9] 0 | [10] 0 | [11] 0 | [12] 0 | [13] 0 | [14] 0 | [15] 0

COc1ccc2[nH]c(S(=O)Cc3ncc(C)c(OC)c3C)nc2c1 (stereo not given) [omeprazole]
inactive: [1] 0 | [2] 0 | [3] 0 | [4] 0 | [5] 0 | [6] 0 | [7] 0 | [8] 0 | [9] 0 | [10] 0 | [11] 0 | [12] 0 | [13] 0 | [14] 0 | [15] 0

CC1(C(=O)O)CCC2(C)CCC3(C)C(=CC(=O)C4C5(C)CCC(OC6OC(C(=O)O)C(O)C(O)C6OC6OC(C(=O)O)C(O)C(O)C6O)C(C)(C)C5CCC43C)C2C1 (stereo not given) [Glycyrrhizic acid]
inactive: [1] 0 | [2] 0 | [3] 0 | [4] 0 | [5] 0 | [6] 0 | [7] 0 | [8] 0 | [9] 0 | [10] 0 | [11] 0 | [12] 0 | [13] 0 | [14] 0 | [15] 0

NC[C@H](O)c1ccc(O)c(O)c1 [norepinephrine]
inactive: [1] 0 | [2] 0 | [3] 0 | [4] 0 | [5] 0 | [6] 0 | [7] 0 | [8] 0 | [9] 0 | [10] 0 | [11] 0 | [12] 0 | [13] 0 | [14] 0 | [15] 0

C[C@H](NCCc1ccc(O)cc1)[C@H](O)c1ccc(O)cc1 [ritodrine]
inactive: [1] 0 | [2] 0 | [3] 0 | [4] 0 | [5] 0 | [6] 0 | [7] 0 | [8] 0 | [9] 0 | [10] 0 | [11] 0 | [12] 0 | [13] 0 | [14] 0 | [15] 0

CNC[C@H](O)c1ccc(O)c(O)c1 [epinephrine]
inactive: [1] 0 | [2] 0 | [3] 0 | [4] 0 | [5] 0 | [6] 0 | [7] 0 | [8] 0 | [9] 0 | [10] 0 | [11] 0 | [12] 0 | [13] 0 | [14] 0 | [15] 0

CC(=O)[C@H]1CC[C@H]2[C@@H]3C=CC4=CC(=O)CC[C@@]4(C)[C@@H]3CC[C@]12C [dydrogesterone]
inactive: [1] 0 | [2] 0 | [3] 0 | [4] 0 | [5] 0 | [6] 0 | [7] 0 | [8] 0 | [9] 0 | [10] 0 | [11] 0 | [12] 0 | [13] 0 | [14] 0 | [15] 0

Cc1cc(O)cc2c1C(=O)Oc1cc3c(c(O)c1O2)C(=O)OC3 [Variolaric acid]
inactive: [1] 0 | [2] 0 | [3] 0 | [4] 0 | [5] 0 | [6] 0 | [7] 0 | [8] 0 | [9] 0 | [10] 0 | [11] 0 | [12] 0 | [13] 0 | [14] 0 | [15] 0

CC(=O)N1CCN(C)CC1 [1-Acetyl-4-methylpiperazine hydrochloride]
inactive: [1] 0 | [2] 0 | [3] 0 | [4] 0 | [5] 0 | [6] 0 | [7] 0 | [8] 0 | [9] 0 | [10] 0 | [11] 0 | [12] 0 | [13] 0 | [14] 0 | [15] 0

CCN(CC)CCNC(=O)c1cc(Cl)c(N)cc1OC [metoclopramide]
inactive: [1] 0 | [2] 0 | [3] 0 | [4] 0 | [5] 0 | [6] 0 | [7] 0 | [8] 0 | [9] 0 | [10] 0 | [11] 0 | [12] 0 | [13] 0 | [14] 0 | [15] 0

CC1Cc2ccccc2N1NC(=O)c1ccc(Cl)c(S(N)(=O)=O)c1 (stereo not given) [indapamide]
inactive: [1] 0 | [2] 0 | [3] 0 | [4] 0 | [5] 0 | [6] 0 | [7] 0 | [8] 0 | [9] 0 | [10] 0 | [11] 0 | [12] 0 | [13] 0 | [14] 0 | [15] 0

COC(=O)c1ccc(N2CCN(C)CC2)c(NC(=O)c2cccc(OC)c2)c1
inactive: [1] 0 | [2] 0 | [3] 0 | [4] 0 | [5] 0 | [6] 0 | [7] 0 | [8] 0 | [9] 0 | [10] 0 | [11] 0 | [12] 0 | [13] 0 | [14] 0 | [15] 0

NS(=O)(=O)c1cc2c(cc1Cl)N=CNS2(=O)=O [chlorothiazide]
inactive: [1] 0 | [2] 0 | [3] 0 | [4] 0 | [5] 0 | [6] 0 | [7] 0 | [8] 0 | [9] 0 | [10] 0 | [11] 0 | [12] 0 | [13] 0 | [14] 0 | [15] 0

C[N+](C)(C)CC[N+]1(C)Cc2c(Cl)c(Cl)c(Cl)c(Cl)c2C1 [Chlorisondamine diiodide]
inactive: [1] 0 | [2] 0 | [3] 0 | [4] 0 | [5] 0 | [6] 0 | [7] 0 | [8] 0 | [9] 0 | [10] 0 | [11] 0 | [12] 0 | [13] 0 | [14] 0 | [15] 0
